These results are taken from PubChem BioAssay (NCI).

About 83,000 compounds went through this panel and 20% of them were active in at least one assay; those are over-represented in the sample as a whole.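 48-hour exposure, single concentration, 96-well plates; percent growth endpoint where 0 means no net growth. Active: below 10.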 Values without a mark were called inactive. Activity calls are given as the source filed them.

This assay concerns MDA-MB-435 melanoma. As to the kind of experiment: NCI-60 one-dose screen, 48 h (100 = growth as untreated, 0 = no growth, -100 = all killed). Conditions: 10 µM unless noted.
Consider `CCOc1ccccc1NC(=O)N/C(N)=N/c1nc2ccccc2s1`, for which the growth was -21.6% (active). Regarding `N#CC1=C(c2cccs2)Nc2c(c(-c3ccccc3)nn2-c2ccccc2)C12C(=O)Nc1ccc(Br)cc12` (stereo not given), the growth was -40.1% (active). `COc1cc(CNC(=O)C[C@H](C)CCC=C(C)C)ccc1OCc1cn(-c2ccc(Cl)c(Cl)c2)nn1`: the growth was 91.3%. `CN1C(=O)/C(=C\C(=O)c2cc3ccccc3oc2=O)c2ccccc21`: the growth is 85.4%.

Take `COc1ccc(Nc2nnc(-c3c[nH]c4ccccc34)o2)cc1`: the growth was 81.9%. Under `Cc1ccc(C2CC(c3ccc(NC(=O)Nc4ccccc4)cc3)=NN2c2ccc(S(N)(=O)=O)cc2)cc1` (stereo not given) stands -91.8% (active). On to `Cc1ccc(C(=O)Nc2cc(-n3cnc(F)c3)cc(C(F)(F)F)c2)cc1C#Cc1cnc2cccnn12`, for which the growth is 46.4%. Turning to `CCCCCCCCc1ccc(C(=O)Nc2ccc(C)c(OP(=O)(O)O)c2)cc1`, the growth is 102%. Turning to `C=CCn1c(O)c(N=Nc2nc(-c3cc4ccccc4oc3=O)cs2)c2ccccc21`, the growth was 98.5%.

For `FC(F)(F)c1cc2c(Cl)ncnc2n1CCN1CCOCC1`, the growth was 86.4%. As for `C/C(=N\Nc1ccc(C(=O)O)cc1)c1cnn(-c2cc(=O)[nH]c3ccc(C)cc23)c1C`, the growth is 101%. Regarding `CCN1CCN(Cc2ccc(C(=O)Nc3cccc(Nc4ccc5c(OC)cccc5n4)c3)cc2C(F)(F)F)CC1`, the growth was -94.9% (active). For `Nc1nn2c(-c3cc4cc(Br)ccc4oc3=O)ccnc2c1N=Nc1ccccc1`, the growth is 71.2%. Take `Cc1cccc(-c2ccccc2Oc2ccc3nnc(Cl)n3n2)c1`: the growth is 105%. With `Cc1ccc(/C=C/C(=O)c2ccc(S(=O)(=O)NCCNc3nc(N(C)C)nc(N4CCOCC4)n3)cc2)cc1`, the growth is 74.8%. Under `C#CCN(C)CCCOc1ccc(N(C)C(=O)c2cc(C(C)C)c(O)cc2O)cc1Cl` stands 4.66% (active); under `Cc1ccc(C(=O)C[n+]2cccc3c4ccccc4ccc32)cc1`, 13.5%.

Consider `COc1ccc(NC(=O)N/N=C/c2c[nH]c3ccccc23)cc1`, for which the growth was -26.1% (active). For `O=C(CSc1nc2ccccc2c(=O)[nH]1)NNC(=O)c1ccccc1Cl`, the growth is 101%.

Regarding `CC[C@]12C=CCN3CC[C@]4(C(=C(C(=O)OC)C1)Nc1cc(OC)c([C@@H]5[C@H]6O[C@H]6[C@@]6(CC)CC(C(=O)OC)=C7Nc8cc(O)ccc8[C@@]78CCN5[C@@H]68)cc14)[C@@H]32`, the growth was -53.9% (active).

As to `O=C(Cc1c(-c2ccccc2[N+](=O)[O-])n(-c2ncnc3c2c(-c2ccccc2)c(-c2ccccc2)n3Cc2ccccc2)[nH]c1=O)c1ccc(Cl)c(Cl)c1`, the growth was 2.32% (active). For the compound `COc1ccc2[nH]c(O)c(N=Nc3nc(-c4ccc(Cl)cc4)cs3)c2c1`, the growth was 33.2%.

Regarding `O=C(CSc1nnc(-c2ccc(-c3nc4ccccc4[nH]3)cc2)o1)Nc1ccccc1`, the growth is 85.6%. Under `CN(C)CCOc1ccc(C(=O)C2[C@H](c3ccc(Cl)cc3)[C@@H](c3ccccc3)NC23C(=O)Nc2ccc(Cl)cc23)cc1` (stereo not given in full) stands -96.2% (active); under `COc1cc(/C=C/C(=O)c2cnn(-c3cc(=O)[nH]c4ccc(Cl)cc34)c2C)cc(OC)c1OC`, -9.26% (active).
